This is an account of results in PubChem BioAssay AID651958 (The Scripps Research Institute Molecular Screening Center, 2012).

Hit rate of the full screen: of about 370,000 compounds, about 2,000 (0.54%) were called active. The list comes from a sample in which actives are over-represented; it also holds similar structures and randomly drawn compounds. Values without a mark were called inactive. No stated cut-off is given here; in the data, active means inhibition above about 30%; inactive means the rest.

This experiment concerns Crimean-Congo hemorrhagic fever virus L polyprotein viral ovarian tumor (vOTU) protease domain. Put plainly: CCHFV vOTU protease inhibitors, primary screen, biochemical, Pep-AMC substrate, fluorescence (AID 651958). Further: 0% = vehicle wells with enzyme and 100% = no enzyme wells. To be noted: at 11.5 µM, active compounds read high.
For `CCCCNC(=O)C[C@@H]1C[C@@]2(C(=O)OC)CC(C)(C)CC=C2N(Cc2ccco2)C1=O`, the inhibition was 4.7%. The value for `COc1cc(CN2CCCN(C)CC2)c([N+](=O)[O-])cc1OC` was -3.03%. The value for `CC(C)C[C@H](NC(=O)C1CCC(CNC(=O)[C@@H]2CCCN2C(=O)OC(C)(C)C)CC1)C(=O)O` (stereo partly specified) was -6.89%; that for `CCN(CC(=O)Nc1c(F)cccc1F)C(=O)c1cnc(C)cn1` was 32.8% (active); that for `C=CCn1c(SCc2cccc(F)c2)nc2cc(C(=O)N3CCC(C(N)=O)CC3)ccc2c1=O` was 14.2%.

For `Cc1noc(C)c1C(=O)OCC(=O)N1CCN(S(=O)(=O)c2ccc3ccccc3c2)CC1`, the inhibition was 4.27%. Consider `O=C(c1ccc(N2CCCC2=O)cc1)N1CCN(c2ccc(C(F)(F)F)cc2[N+](=O)[O-])CC1`, for which the inhibition was 3.99%. The value for `COc1ccc(C(=O)OCC(=O)c2ccc(Cl)s2)c(OC)c1OC` was 7.84%.

In the case of `CCn1nc(C)c(CN2CCN(Cc3ccc(OC)c(C)c3C)C(CCO)C2)c1C` (stereo unspecified), the inhibition was -10.4%. As to `CC(C)Cn1c(N)c(C(=O)NCc2cccs2)c2nc3ccccc3nc21`, the inhibition is 85.8% (active). Turning to `Cc1ccc(C(C(=O)NC2CCCC2)N(Cc2ccco2)C(=O)CCC(=O)Nc2ccccn2)cc1` (stereo unspecified), the inhibition is 3.43%. The value for `CC(C)[C@H](NC(=O)N1c2ccccc2NC(=O)[C@@H]1C(C)C)C(=O)N[C@H](C(=O)O)c1ccccc1` was -2.64%; that for `COc1ccc(CNCCCNCc2ccc(OC)c(OC)c2)cc1OC` was 5.96%; that for `CC(C)NS(=O)(=O)c1ccc(NC(=O)C2CCCCC2)cc1` was -0.67%. In the case of `CCOc1ccc(CNC(=O)C2CC(=O)N(C3CCCC3)C2)cc1OC` (stereo unspecified), the inhibition was 4.25%. Under `CC1=C2C(=O)C3C(CC=C4CC(OC5OC(O)C(O)C(O)C5CO)CCC43C)C2CCC12OC1CC(C)CNC1C2C` (stereo unspecified) stands -3.46%.

On to `COCCn1nnnc1C(c1cc2ccc(OC)cc2[nH]c1=O)N1CCc2ccccc2C1` (stereo unspecified), for which the inhibition is 103% (active). As for `COc1cc(NC(=O)COC(=O)c2ccc([N+](=O)[O-])s2)cc(OC)c1OC`, the inhibition is 113% (active). `COC(=O)C1=CN(c2c(C)cc(C)cc2C)C(N)=C(C#N)C1c1cccc(F)c1` (stereo unspecified): the inhibition was 4.61%.

Regarding `O=c1ccn([C@@H]2O[C@H](CNS(=O)(=O)c3cc4ccccc4s3)[C@@H](O)[C@H]2O)c(=O)[nH]1`, the inhibition was -7.44%. Consider `CCCCC(=O)N(C)c1c(CC)nc2c(OCc3ccc(Cl)cc3Cl)cccn12`, for which the inhibition was 28.5%.

In the case of `CCOC(=O)N(C)c1c(CC)nc2c(OCc3ccccc3C(=O)OC)cccn12`, the inhibition is 15.9%. As for `CCN(N=Nc1nonc1OC)c1nonc1OC`, the inhibition was -2.47%. The value for `COC(=O)C1=C(Nc2ccc(C)cc2)C=C(C)C(C(=O)OC)C1c1ccc(F)cc1` (stereo unspecified) was 15.8%. Under `CN1CCN(c2ccncc2S(=O)(=O)N2CCCC2)CC1` stands -8.15%. For the compound `COC(=O)C1=C(c2cc3ccccc3s2)C[C@@H]2CC[C@H]1N2C(=O)NCCO`, the inhibition is -0.84%. Under `O=C(Nc1ccc(S(=O)(=O)NCC2CCCO2)cc1)c1ccc(F)cc1` (stereo unspecified) stands 14%. The value for `O=C(O)c1ccc(NS(=O)(=O)c2ccc3c(c2)C(=O)c2cc(S(=O)(=O)Nc4ccc(C(=O)O)cc4)ccc2-3)cc1` was 14.6%; that for `O=C1[C@@H](c2ccccc2)[C@@H](c2ccccc2)N1c1ccccc1` was -7.47%; that for `O=C(NC1CCCCC1)N1CCc2[nH]c3ccccc3c2C1` was 58.5% (active). The value for `COc1cc(OC)cc(C(=O)NCCN2CCC3(CC2)C(=O)NCN3c2ccccc2)c1` was -10.2%. As for `Cc1cc(NS(=O)(=O)c2ccccc2)no1`, the inhibition was -7.1%. For the compound `CC(C)c1ccc(NC(=O)COC(=O)c2ccc(CN3CCCC3=O)cc2)cc1`, the inhibition was 3.69%.

Regarding `Cc1cc(N2CCNC[C@@H]2C)ccc1N1CC[C@H](O)C1`, the inhibition was -1.97%. As to `O=S(=O)(Nc1ccc2[nH]ncc2c1)c1ccccc1Cl`, the inhibition is -2.37%. For the compound `Cc1ccc([C@H]2C[C@H](O)[C@@H](n3cc(COC(=O)c4ccccc4)nn3)CN2C(=O)C2CCCCC2)cc1`, the inhibition was 9.18%. Consider `COc1ccccc1C(=O)NCCC(=O)NN1C(=O)NC2(CCCCC2)C1=O`, for which the inhibition is -3.82%. Turning to `COC(=O)c1ccc(CN2C(=O)[C@]3(OCCC=C[C@H]3C)c3c(Br)cccc32)cc1`, the inhibition was 10.2%. For `CCCc1ccc(OCC(O)CN2CCN(CCO)CC2)cc1` (stereo unspecified), the inhibition was -10.8%. The value for `O=C(NCc1ccccn1)C1CCN(S(=O)(=O)c2ccc(Br)cc2)CC1` was -7.95%.

`C=CCC[C@@H](CCCCC)OC(=O)/C=C/[C@@H](O)[C@H](O)C[C@H](O)CC=C`: the inhibition is 32.8% (active). With `Cc1ccc(NC(=S)N2CCN(c3ncccn3)CC2)cc1C`, the inhibition is 2.37%. Under `O=C(N[C@@H]1C/C=C\C[C@@H](CC(=O)N(CCO)Cc2ccccc2)C(=O)N[C@H](Cc2ccccc2)COC1=O)OCC1c2ccccc2-c2ccccc21` stands 0.7%; under `Cc1ccn2c(c1)nc(=O)c1cc(S(=O)(=O)N3CCC(C)CC3)ccc12`, -11.7%; under `O=C(O)c1cc(S(=O)(=O)Nc2ccc3cn[nH]c3c2)ccc1Br`, 36% (active).

As for `CCN(CC)C(=O)[C@@H]1C=C2c3cccc4[nH]c(Br)c(c34)C[C@H]2N(C)C1`, the inhibition was 33.8% (active). For `CN1CCCc2cc(C#N)c(=O)[nH]c21`, the inhibition was -314%. The value for `CCN(C[C@H]1N[C@@](CC)(C(=O)OC)[C@H]2C(=O)N(Cc3ccccc3)C(=O)[C@@H]12)S(=O)(=O)c1ccccc1` was 6.5%; that for `COC(=O)[C@]1(Cc2ccccc2)N[C@H](CN(C)S(=O)(=O)c2ccc(OC(F)(F)F)cc2)[C@@H]2C(=O)N(Cc3ccccc3)C(=O)[C@@H]21` was 3.43%; that for `CCn1c(O)c(N=NC2=NC(=O)CS2)c2cc(C)ccc21` was 10.8%. The value for `O=C(O)CCN1C(=O)CC2(CCCCC2)C1=O` was 2.77%; that for `CCCCC[C@@H]1C=C(C(=O)O)[C@H](c2ccc(C#N)cc2)N1S(=O)(=O)c1ccc(C)cc1` was 16.8%. The value for `CCC(C)CCN1CCN=C1N(C)C` (stereo unspecified) was 10.6%; that for `CCN(CC)CCCC(C)n1c2nc(=O)[nH]c(=O)c-2nc2cc(Cl)ccc21` (stereo unspecified) was 95.2% (active); that for `COc1ccc(C(C(=O)NC(C)(C)C)N(C(=O)Cn2nnc3ccccc32)c2ccc(C(C)=O)cc2)cc1O` (stereo unspecified) was 21.7%.

Regarding `Oc1c(C=Nc2cccc3nsnc23)ccc2ccccc12`, the inhibition was 86% (active). The value for `CC(C)[C@H](NC(=O)N1CCn2c1nc1ccccc12)C(=O)NCCc1ccccc1` was 25.4%; that for `CN(CC1CCCO1)S(=O)(=O)c1ccc(C(=O)Nc2ccc(F)cc2)cc1` (stereo unspecified) was 5.87%; that for `Cn1c(=NC(=O)c2ccc3c(c2)OCCO3)sc2cc(S(C)(=O)=O)ccc21` was -4.23%. The value for `COc1ccc(C(=O)OCCN(C)C2CN(Cc3cn(Cc4cccc(C)c4)nn3)S(=O)(=O)C2)cc1OC` (stereo unspecified) was -1.74%; that for `O=C(OCC(=O)c1cccs1)c1ccc([N+](=O)[O-])o1` was 31.4% (active). As to `O=S1(=O)CC(N2CCN(CCO)CC2)CN1Cc1cn(Cc2ccc(Cl)cc2)nn1` (stereo unspecified), the inhibition is -2.07%. In the case of `CCN(CC)CCn1c(=S)[nH]c2ncccc2c1=O`, the inhibition is 3.47%.

Consider `CN1c2ccc(C=O)c3c(C=O)ccc(c23)N(C)C1(C)C`, for which the inhibition was 65.2% (active). On to `CC(=O)Nc1ccc(C(=O)NNC(=O)CCCCC(=O)NNC(=O)c2ccc(NC(C)=O)cc2)cc1`, for which the inhibition was 2.99%. Under `CSCCC(NS(=O)(=O)c1ccc2c(c1)oc(=O)n2C)C(=O)NC1CCCc2ccccc21` (stereo unspecified) stands 7.61%. `O=C(Nc1cc(S(=O)(=O)Nc2ccc(Cl)cc2)ccc1O)c1ccc(F)cc1F`: the inhibition is 1.4%. Consider `CCC(C)(C(=O)NC1CCCC1)N(C(=O)CNC(C)=O)c1ccc(C)cc1` (stereo unspecified), for which the inhibition is 7.89%. On to `Cc1cc2nc(SCCN3CCOCC3)[nH]c2cc1C`, for which the inhibition was 3.87%.

For the compound `O=C(NCCc1c[nH]c2ccc(Cl)cc12)c1ccc([N+](=O)[O-])cc1`, the inhibition was -0.42%.

For the compound `CCCc1ccc(-c2c(C)sc(NC(=O)c3ccnn3C)c2C#N)cc1`, the inhibition is 13%.

In the case of `CN(CC(=O)NCC(c1ccccc1)N1CCCC1)S(=O)(=O)c1ccc(Cl)cc1` (stereo unspecified), the inhibition was -5.38%. Under `CC(=O)OCc1cc(=O)n(C)c(=O)n1C` stands -3.25%; under `COCCNC(=O)C1C(=O)Nc2ccccc2C(=O)N1c1ccc2c(c1)OCCO2` (stereo unspecified), 26.3%; under `COc1cc(CN(C)Cc2nc3cc(C(F)(F)F)ccc3c(=O)[nH]2)ccc1OC(F)F`, 14.7%.

Consider `CCOC(=O)[C@]12CCC=C1N(Cc1ccco1)C(=O)[C@H](CC(=O)NCc1cccc(C(F)(F)F)c1)C2`, for which the inhibition was 15.5%. Under `O=C1C(Cl)=C(Oc2ccccc2)C(=O)c2ccccc21` stands 6.2%; under `COc1cccc(CNC(=O)CCC2CCCN(C(=O)c3ccoc3C)C2)c1` (stereo unspecified), -3.63%; under `Cc1ccccc1-n1c(SCC(=O)Nc2cccc3ccccc23)nc(O)cc1=O`, 32.7% (active). The value for `COc1ccc(C(=O)N2CCN(c3ccc(C(C)=O)cc3F)CC2)cc1S(=O)(=O)NC1CC1` was 12.2%. The value for `CCCCOCCCNC(=O)C[C@@H]1C[C@@]2(C(=O)OCC)CCCC=C2N(CCC2=CCCCC2)C1=O` was 15.7%; that for `N#C/C(=C\c1ccccc1)c1n[nH]c(Cn2cncn2)n1` was 4.11%. Consider `O=C1C2C3C=CC(C4CC34)C2C(=O)N1/N=C/c1ccc(-c2ccccc2[N+](=O)[O-])o1` (stereo unspecified), for which the inhibition was 13.7%. For `CCNC(=S)N1CCN(S(=O)(=O)c2ccc(Cl)s2)CC1`, the inhibition was 11.2%.

Take `CC(=O)NS(=O)(=O)c1ccccc1`: the inhibition is -12.3%. The value for `O=C(Nc1cccc(S(=O)(=O)N2CCCC2)c1)c1cncc(Br)c1` was 6.4%; that for `COc1ccc2c(c1)c(=Cc1ccc(N(C)C)cc1)c1cc(-c3ccccc3)[n+](C)n12` was 55.6% (active); that for `CCOC(=O)N1CCC(NC(=O)Cc2cn(C)c3ccccc23)CC1` was 3.03%.

On to `Cc1cc(C)cc(NC(=S)NCCc2c[nH]c3ccccc23)c1`, for which the inhibition is 30.6% (active).

`Cc1ccc(S(=O)(=O)N(c2cccc(C)c2)C2CCS(=O)(=O)C2)cc1` (stereo unspecified): the inhibition was 4.15%. Under `COc1ccc(C2c3[nH]c4ccccc4c3C[C@H]3C(=O)N(CC(C)C)CC(=O)N23)c(OC)c1` (stereo partly specified) stands -0.95%; under `O=C(O)c1ccccc1/C=N/Nc1ccc(S(=O)(=O)Nc2ccc(Cl)cc2)cc1[N+](=O)[O-]`, 31.2% (active). Under `Cc1ccc(-c2ccc(/C=C(\C#N)C(N)=S)o2)c([N+](=O)[O-])c1` stands 16.7%; under `COc1ccccc1CNS(=O)(=O)c1cc2c3c(c1)CCC(=O)N3CCC2`, 31.9% (active); under `Cc1ccc(NS(=O)(=O)c2ccc3c(c2)n(C)c(=O)c(=O)n3C)c(C)c1`, 9.52%. On to `CN1CCN(Cc2nc3cc(NC(=O)COc4ccc([N+](=O)[O-])cc4)ccc3n2C)CC1`, for which the inhibition is 33.6% (active). As for `COCCNC(=O)c1onc(CSc2cccc(C)c2)c1C(=O)O`, the inhibition was -0.14%. On to `CCCS(=O)(=O)NC(=O)C1(C)CCN(C(=O)c2sccc2C)C1` (stereo unspecified), for which the inhibition was 47.1% (active). Under `CC(C)CC1(C)NC(=O)N(CC(=O)Nc2ccc3c(c2)OCCO3)C1=O` (stereo unspecified) stands -6.35%; under `COC(=O)C[C@H]1C[C@@H]2c3cc(NC(=O)Nc4ccccc4)ccc3O[C@@H]2[C@@H](CO)O1`, -2.2%. `COc1cccc(NC(=O)CS(=O)(=O)c2cn(CC(=O)N3CCOCC3)c3ccccc23)c1`: the inhibition is 6.34%. The value for `CCc1ccc2c(c1)NC(=O)C2(C)Cc1ccc(OC(F)(F)F)cc1` (stereo unspecified) was 31.4% (active). As to `O=C(c1ccccc1)c1cccn1CC(=O)N1CCN(c2ccc(F)cc2)CC1`, the inhibition was -2.38%. Under `CC1CCCN(CC(O)COc2ccc3c(c2)OCO3)C1` (stereo unspecified) stands 9.88%; under `COC(=O)[C@]12C[C@H](CC(=O)NCc3ccccc3)C(=O)N(CCC3=CCCCC3)C1=C[C@H](C(C)C)O[C@@H]2C1CC1`, 23.1%.

In the case of `O=[N+]([O-])c1ccc(NS(=O)(=O)c2ccccc2)c(Cl)c1`, the inhibition was 12.9%.

A word on the inhibition: it is the change of the read-out against control, counted positive when it falls.
